The results in this text go back to the supplement of paper PMC7411054.

Common to all, as to conditions: treatment time: 24 h
Assay [1] relates to A549-ACTB-RAB5A. The assay can be described thus: lowest phenotypically active concentration; higher = less potent. The essentials: (§1)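 Each of fifteen gene-edited A549, HepG2 and WPMY1 reporter lines, marked with BFP for segmentation and GFP and RFP/FusionRed, was treated in four wells at 0.3, 1, 3 or 9 µM for 24 h prior to live imaging. Normalisation of per-well live-cell features used solvent control wells. Deviation needed ≥3 of 4 wells beyond the 95th percentile of control Euclidean distances, and reproducibility needed a median replicate Pearson correlation above the 95th percentile of non-replicates. Both were required for phenotypic activity.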

For assay [2], the system named is A549-CANX-COX4. The description is as above. The essentials:
as §1

For assay [3], the system named is A549-GM130-SQSTM1. The assay is described as above. The essentials: as §1
In assay [4] the test system is HepG2-TP53BP1-CLTA. The description is as above. The essentials:
as §1

Assay [5] concerns HepG2-TUBA1B-RELA. The description is as above. A digest of the protocol: as §1
The test system of assay [6] is A549-ACTB-RAB5A. The assay can be described thus: phenotypically active (imaging signature differs from DMSO and reproducible) at any of 0.3-9 uM (binary (1 = active, 0 = inactive)); higher = active. The essentials: as §1
The subject of assay [7] is A549-CANX-COX4. The assay is described as above. A digest of the protocol:
as §1

In assay [8] the test system is A549-GM130-SQSTM1. The assay is described as above. The essentials:
as §1

Another assay relates to A549-TP53BP1-CLTA. The description is as above. A digest of the protocol: as §1
The test system of another assay is A549-TUBA1B-RELA. Described as above. A digest of the protocol:
as §1

The subject of the next assay is HepG2-ACTB-RAB5A. Described as above. A digest of the protocol:
as §1

For another assay, the system named is HepG2-CANX-COX4. Described as above. The essentials: as §1
The next assay concerns HepG2-GM130-SQSTM1. The description is as above. A digest of the protocol: as §1
For assay [9], the system named is HepG2-TP53BP1-CLTA. The assay is described as above. The essentials: as §1
For assay [10], the system named is HepG2-TUBA1B-RELA. The assay is described as above. The essentials: as §1
The subject of another assay is WPMY1-ACTB-RAB5A. The description is as above. A digest of the protocol:
as §1

In the next assay the test system is WPMY1-CANX-COX4. Described as above. A digest of the protocol: as §1
Another assay relates to WPMY1-GM130-SQSTM1. Described as above. The essentials: as §1
In the next assay the test system is WPMY1-TP53BP1-CLTA. The assay is described as above. The essentials: as §1
The subject of a further assay is WPMY1-TUBA1B-RELA. The description is as above. A digest of the protocol: as §1

A value given as a limit tells only on which side of the number the result lay.

For the molecule `Cc1c[nH]c2nccc(Oc3c(F)cc(Nc4cc(Cl)nc(N)n4)cc3F)c12`, the “lowest phenotypically active concentration” value in the assay with A549-ACTB-RAB5A [1], in the assay with A549-CANX-COX4 [2], with A549-GM130-SQSTM1 [3], in the assay on HepG2-TP53BP1-CLTA [4] and in the assay with HepG2-TUBA1B-RELA [5] was no more than 0.3 µM in each case. The phenotypically active in the assay on A549-ACTB-RAB5A [6], in the assay with A549-CANX-COX4 [7], in the assay with A549-GM130-SQSTM1 [8], in the assay on A549-TP53BP1-CLTA, in the assay with A549-TUBA1B-RELA and with HepG2-ACTB-RAB5A was 1 (active) in each case. Further, the phenotypically active in the assay on HepG2-CANX-COX4, in the assay with HepG2-GM130-SQSTM1, in the assay on HepG2-TP53BP1-CLTA [9], in the assay on HepG2-TUBA1B-RELA [10], in the assay on WPMY1-ACTB-RAB5A and with WPMY1-CANX-COX4 was 1 (active) in each case. Besides, the phenotypically active in the assay on WPMY1-GM130-SQSTM1, in the assay with WPMY1-TP53BP1-CLTA and with WPMY1-TUBA1B-RELA was 1 (active) in each case.

`CN(C)CCCNc1c2c(=O)n(C)c(=O)nc-2n(C)c2ccccc12`: the “lowest phenotypically active concentration” value in the assay on A549-ACTB-RAB5A [1], in the assay with A549-CANX-COX4 [2], in the assay on A549-GM130-SQSTM1 [3], with HepG2-TP53BP1-CLTA [4] and in the assay on HepG2-TUBA1B-RELA [5] was 9 µM throughout. The phenotypically active in the assay with A549-ACTB-RAB5A [6], with A549-CANX-COX4 [7], with A549-GM130-SQSTM1 [8], with A549-TP53BP1-CLTA, in the assay with A549-TUBA1B-RELA and with HepG2-ACTB-RAB5A was 1 (active) each time. Moreover, the phenotypically active in the assay on HepG2-CANX-COX4, in the assay on HepG2-GM130-SQSTM1, with HepG2-TP53BP1-CLTA [9], in the assay with HepG2-TUBA1B-RELA [10], in the assay with WPMY1-ACTB-RAB5A and in the assay on WPMY1-CANX-COX4 was 1 (active) throughout. Moreover, the phenotypically active in the assay on WPMY1-GM130-SQSTM1, in the assay with WPMY1-TP53BP1-CLTA and in the assay on WPMY1-TUBA1B-RELA was 1 (active) each time.

With `Cc1cc(Nc2ncc3c(n2)N(C)C(=O)N(c2cc(NC(=O)c4cccc(C(F)(F)F)c4)ccc2C)C3)n(C)n1` [Pluripotin], the “lowest phenotypically active concentration” value with A549-ACTB-RAB5A [1], in the assay on A549-CANX-COX4 [2], in the assay with A549-GM130-SQSTM1 [3], in the assay with HepG2-TP53BP1-CLTA [4] and in the assay on HepG2-TUBA1B-RELA [5] was no more than 0.3 µM each time. Further, the phenotypically active in the assay with A549-ACTB-RAB5A [6], in the assay with A549-CANX-COX4 [7], in the assay on A549-GM130-SQSTM1 [8], in the assay with A549-TP53BP1-CLTA, in the assay with A549-TUBA1B-RELA and with HepG2-ACTB-RAB5A was 1 (active) each time. For the same molecule, the phenotypically active in the assay with HepG2-CANX-COX4, with HepG2-GM130-SQSTM1, in the assay on HepG2-TP53BP1-CLTA [9], with HepG2-TUBA1B-RELA [10], in the assay with WPMY1-ACTB-RAB5A and with WPMY1-CANX-COX4 was 1 (active) in each case. Further, the phenotypically active in the assay on WPMY1-GM130-SQSTM1, in the assay on WPMY1-TP53BP1-CLTA and in the assay on WPMY1-TUBA1B-RELA was 1 (active) each time.

In the case of `COc1ccccc1-c1c[nH]c2ncc(-c3cncc(C(=O)N(C)C)c3)cc12`, the “lowest phenotypically active concentration” value in the assay on A549-ACTB-RAB5A [1] was no more than 0.3 µM; in the assay on A549-CANX-COX4 [2], 1 µM; in the assay on A549-GM130-SQSTM1 [3], no more than 0.3 µM; in the assay on HepG2-TP53BP1-CLTA [4], no more than 0.3 µM; in the assay on HepG2-TUBA1B-RELA [5], no more than 0.3 µM. The phenotypically active in the assay with A549-ACTB-RAB5A [6], with A549-CANX-COX4 [7], in the assay with A549-GM130-SQSTM1 [8], in the assay on A549-TP53BP1-CLTA, with A549-TUBA1B-RELA and in the assay with HepG2-ACTB-RAB5A was 1 (active) throughout. The phenotypically active with HepG2-CANX-COX4, in the assay on HepG2-GM130-SQSTM1, in the assay on HepG2-TP53BP1-CLTA [9], with HepG2-TUBA1B-RELA [10], with WPMY1-ACTB-RAB5A and with WPMY1-CANX-COX4 was 1 (active) in each case. The phenotypically active in the assay with WPMY1-GM130-SQSTM1, in the assay on WPMY1-TP53BP1-CLTA and with WPMY1-TUBA1B-RELA was 1 (active) throughout.

For `CC(C)NCCCn1c(Sc2cc3c(cc2I)OCO3)nc2c(N)ncnc21`, the “lowest phenotypically active concentration” value in the assay on A549-ACTB-RAB5A [1], with A549-CANX-COX4 [2], in the assay with A549-GM130-SQSTM1 [3], with HepG2-TP53BP1-CLTA [4] and in the assay on HepG2-TUBA1B-RELA [5] was no more than 0.3 µM each time. The phenotypically active in the assay on A549-ACTB-RAB5A [6], in the assay on A549-CANX-COX4 [7], with A549-GM130-SQSTM1 [8], in the assay on A549-TP53BP1-CLTA, in the assay on A549-TUBA1B-RELA and with HepG2-ACTB-RAB5A was 1 (active) each time. Besides, the phenotypically active in the assay with HepG2-CANX-COX4, in the assay on HepG2-GM130-SQSTM1, with HepG2-TP53BP1-CLTA [9], in the assay with HepG2-TUBA1B-RELA [10], with WPMY1-ACTB-RAB5A and in the assay on WPMY1-CANX-COX4 was 1 (active) in each case. In addition, the phenotypically active with WPMY1-GM130-SQSTM1, in the assay with WPMY1-TP53BP1-CLTA and in the assay with WPMY1-TUBA1B-RELA was 1 (active) throughout.

In the case of `C[C@@H]1CN(CC(=O)Nc2ccc3c(c2)Cc2cccc(-c4cc(=O)cc(N5CCOCC5)o4)c2S3)C[C@H](C)O1`, the “lowest phenotypically active concentration” value in the assay with A549-ACTB-RAB5A [1] turned out to be 3 µM; in the assay with A549-CANX-COX4 [2], 9 µM; in the assay with A549-GM130-SQSTM1 [3] it was 3 µM; in the assay with HepG2-TP53BP1-CLTA [4] it was 3 µM; with HepG2-TUBA1B-RELA [5] it was 3 µM. Besides, the phenotypically active with A549-ACTB-RAB5A [6], in the assay with A549-CANX-COX4 [7], with A549-GM130-SQSTM1 [8], with A549-TP53BP1-CLTA, with A549-TUBA1B-RELA and with HepG2-ACTB-RAB5A was 1 (active) in each case. For the same molecule, the phenotypically active in the assay with HepG2-CANX-COX4, with HepG2-GM130-SQSTM1, in the assay with HepG2-TP53BP1-CLTA [9], in the assay on HepG2-TUBA1B-RELA [10], with WPMY1-ACTB-RAB5A and in the assay on WPMY1-CANX-COX4 was 1 (active) throughout. Also, the phenotypically active in the assay on WPMY1-GM130-SQSTM1, in the assay on WPMY1-TP53BP1-CLTA and in the assay with WPMY1-TUBA1B-RELA was 1 (active) each time.
